# Reference: PubChem BioAssay (EPA / NIEHS)
# The source made the active and inactive calls. The calls were made as follows: active = hit-call score of the fitted dose curve at least 0.9, where 1 is the maximum; inactive = score below 0.9.
# What was measured:
# Details in all cases: mRNA level, 48 h; actives raise or lower the signal
# [1] = read-out: Heat shock 70 kDa protein 1 (HSPA1A), gene 3303; assay: LTEA_HepaRG_HSPA1A: Life Technologies and Expression Analysis (LTEA) Assay for Heat shock 70 kDa protein 1 (HSPA1A) using HepaRG (AID 2283502)
# Method in brief: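 Differentiated human HepaRG cells in serum-free induction medium were exposed in duplicate for 48 h to eight concentrations (top 100 uM, half-log steps, 0.5% DMSO). HSPA1A mRNA was quantified by qRT-PCR, normalized to ACTB, GAPDH and POLR2A, and fitted bidirectionally against DMSO.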
# [2] = read-out: 3-Hydroxy-3-Methylglutaryl-CoA Synthase 2 (HMGCS2), HMGCS2 (gene 3158); assay: LTEA_HepaRG_HMGCS2: Life Technologies and Expression Analysis (LTEA) Assay for 3-Hydroxy-3-Methylglutaryl-CoA Synthase 2 (HMGCS2) using HepaRG (AID 2283504)
# Method in brief: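 Readout is HMGCS2 transcript by qRT-PCR, housekeeping-normalised (ACTB/GAPDH/POLR2A) and fitted bidirectionally against 0.5% DMSO. Differentiated HepaRG cells received chemicals 48 h, duplicate wells, eight half-log concentrations topping at 100 uM.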
# HGF (gene 3082) = assay: LTEA_HepaRG_HGF: Life Technologies and Expression Analysis (LTEA) Assay for Hepatocyte Growth Facto (HGF) using HepaRG (AID 2283505)
# Method in brief: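 HGF transcript was quantified by TaqMan qRT-PCR against three housekeeping genes after 48 h treatment of HepaRG cells. Exposure ran in duplicate over eight half-log steps topping at 100 uM in 0.5% DMSO vehicle.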
# [3] = read-out: Insulin Like Growth Factor 1 (IGF1), IGF1 (gene 3479); assay: LTEA_HepaRG_IGF1: Life Technologies and Expression Analysis (LTEA) Assay for Insulin Like Growth Factor 1 (IGF1) using HepaRG (AID 2283506)
# Method in brief: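 Differentiated human HepaRG cells were dosed for 48 h in serum-free induction medium with 0.5% DMSO, eight half-log concentrations up to 100 uM, in duplicate. IGF1 mRNA was quantified by qRT-PCR normalized to ACTB, GAPDH, POLR2A; bidirectional fitting versus DMSO.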
# [4] = read-out: Intercellular Adhesion Molecule 1 (ICAM1), ICAM1 (gene 3383); assay: LTEA_HepaRG_ICAM1: Life Technologies and Expression Analysis (LTEA) Assay for Intercellular Adhesion Molecule 1 (ICAM1) using HepaRG (AID 2283507)
# Method in brief: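 ICAM1 transcript levels measured by qRT-PCR, normalized to three housekeeping genes (ACTB, GAPDH, POLR2A), after 48 h chemical exposure of HepaRG cells. Duplicate eight-point half-log series from 100 uM in 0.5% DMSO; gain or loss fitted against vehicle.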
# [5] = read-out: Insulin-like growth factor-binding protein 1 (IGFBP1), IGFBP1 (gene 3484); assay: LTEA_HepaRG_IGFBP1: Life Technologies and Expression Analysis (LTEA) Assay for Insulin-like growth factor-binding protein 1 (IGFBP1) using HepaRG (AID 2283508)
# Method in brief: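 Read-out is qRT-PCR transcript level normalized to three housekeeping genes, fitted in both directions against 0.5% DMSO. Differentiated HepaRG cells received eight half-log concentrations (top 100 uM) in duplicate for 48 h in serum-free induction medium.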
# [6] = read-out: Interleukin 6 Receptor (IL6R), IL6R (gene 3570); assay: LTEA_HepaRG_IL6R: Life Technologies and Expression Analysis (LTEA) Assay for Interleukin 6 Receptor (IL6R) using HepaRG (AID 2283510)
# Method in brief: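 Differentiated human HepaRG cells, plated 48 h then switched to serum-free induction medium, were dosed in duplicate for 48 h at eight half-log concentrations up to 100 uM in 0.5% DMSO. IL6R mRNA quantified by qRT-PCR, normalized to ACTB/GAPDH/POLR2A; bidirectional fit versus DMSO.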
# [7] = read-out: Keratin 19 (KRT19), KRT19 (gene 3880); assay: LTEA_HepaRG_KRT19: Life Technologies and Expression Analysis (LTEA) Assay for Keratin 19 (KRT19) using HepaRG (AID 2283512)
# Method in brief: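 KRT19 transcript measured by TaqMan qRT-PCR, referenced to three housekeeping genes, after HepaRG cells received test chemicals for 48 h. Eight half-log concentrations, top 100 uM, 0.5% DMSO vehicle; increases and decreases both fitted.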
# [8] = read-out: JUN Transcription Factor, JUN (gene 3725); assay: LTEA_HepaRG_JUN: Life Technologies and Expression Analysis (LTEA) Assay for JUN Transcription Factor using HepaRG (AID 2283513)
# Method in brief: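 Differentiated HepaRG cells were exposed to chemicals for 48 h in serum-free induction medium, 8 concentrations from 100 uM in half-log steps, 0.5% DMSO vehicle, in duplicate. JUN mRNA was quantified by TaqMan qRT-PCR, normalized to ACTB, GAPDH, POLR2A.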
# [9] = read-out: Lipase C (LIPC), LIPC (gene 3990); assay: LTEA_HepaRG_LIPC: Life Technologies and Expression Analysis (LTEA) Assay for Lipase C (LIPC) using HepaRG (AID 2283514)
# Method in brief: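 Read-out is LIPC transcript level by TaqMan qRT-PCR, normalized to three housekeeping genes, after 48 h chemical treatment of human HepaRG liver cells. Curves span eight concentrations topping at 100 uM; activity in either direction scored relative to 0.5% DMSO.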
# [10] = read-out: matrix metalloproteinase-10 (MMP10), MMP10 (gene 4319); assay: LTEA_HepaRG_MMP10: Life Technologies and Expression Analysis (LTEA) Assay for matrix metalloproteinase-10 (MMP10) using HepaRG (AID 2283517)
# Method in brief: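 Gain or loss of MMP10 mRNA is fitted relative to the 0.5% DMSO vehicle. The human hepatic line HepaRG receives a 48-hour serum-free exposure, in duplicate, with a maximum concentration of 100 uM.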
# MYC, MYC (gene 4609) = assay: LTEA_HepaRG_MYC: Life Technologies and Expression Analysis (LTEA) Assay for MYC using HepaRG (AID 2283518)
# Method in brief: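 MYC transcript changes, up or down relative to 0.5% DMSO, from TaqMan qRT-PCR normalized to three housekeeping genes. Human HepaRG cultures received chemicals for 48 h at eight half-log concentrations up to 100 uM, in duplicate.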
# [11] = read-out: matrix metalloproteinase-3 (MMP3), MMP3 (gene 4314); assay: LTEA_HepaRG_MMP3: Life Technologies and Expression Analysis (LTEA) Assay for matrix metalloproteinase-3 (MMP3) using HepaRG (AID 2283519)
# Method in brief: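 HepaRG, human; 48 h dosing, 8 conc. (max 100 uM, half-log), duplicate, 0.5% DMSO. Readout: MMP3 transcript by Fluidigm TaqMan qRT-PCR, ACTB/GAPDH/POLR2A-normalised. Gain or loss fitted vs DMSO.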
# [12] = read-out: Paternally Expressed 10 (PEG10), PEG10 (gene 23089); assay: LTEA_HepaRG_PEG10: Life Technologies and Expression Analysis (LTEA) Assay for Paternally Expressed 10 (PEG10) using HepaRG (AID 2283520)
# Method in brief: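 Differentiated HepaRG cells, plated 48 h then switched to serum-free induction medium, were exposed in duplicate for 48 h to eight half-log concentrations topping at 100 uM in 0.5% DMSO. PEG10 mRNA was quantified by TaqMan qRT-PCR, normalised to ACTB, GAPDH and POLR2A.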
# [13] = read-out: Nuclear factor NF-kappa-B p105 subunit (Homo sapiens) (UniProt P19838); assay: LTEA_HepaRG_NFKB1: Life Technologies and Expression Analysis (LTEA) Assay for Nuclear Factor Kappa B Subunit 1 (NFKB1) using HepaRG (AID 2283521)
# Method in brief: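 Differentiated human HepaRG cells in serum-free induction medium with 0.5% DMSO were exposed for 48 h to eight half-log concentrations, top 100 uM, in duplicate. NFKB1 mRNA measured by Fluidigm TaqMan qRT-PCR, normalised to ACTB, GAPDH and POLR2A; bidirectional fit versus DMSO.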
# [14] = read-out: Lipoprotein lipase (LPL), LPL (gene 4023); assay: LTEA_HepaRG_LPL: Life Technologies and Expression Analysis (LTEA) Assay for Lipoprotein lipase (LPL) using HepaRG (AID 2283515)
# Method in brief: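 Read-out is LPL transcript level by qRT-PCR, normalized to three housekeeping genes and fitted bidirectionally against the DMSO control. Human HepaRG cells received chemicals for 48 h at up to 100 uM.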
# [15] = read-out: MicroRNA 122 (MIR122), gene 406906; assay: LTEA_HepaRG_MIR122: Life Technologies and Expression Analysis (LTEA) Assay for MicroRNA 122 (MIR122) using HepaRG (AID 2283516); also: the transcript read is the microRNA miR-122
# Method in brief: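 Differentiated human HepaRG cells were exposed 48 h in serum-free induction medium to eight half-log concentrations (top 100 uM, 0.5% DMSO). Transcript level was measured by TaqMan qRT-PCR, normalized to ACTB, GAPDH and POLR2A, and fitted bidirectionally versus DMSO.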
# [16] = read-out: Potassium channel subfamily K member 1 (KCNK1), KCNK1 (gene 3775); assay: LTEA_HepaRG_KCNK1: Life Technologies and Expression Analysis (LTEA) Assay for Potassium channel subfamily K member 1 (KCNK1) using HepaRG (AID 2283511)
# Method in brief: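 Gain or loss of KCNK1 mRNA is the read-out, quantified by qRT-PCR against three housekeeping genes after 48 h chemical treatment of human HepaRG liver cells. Concentrations ran from 100 uM downward in half-log steps, vehicle 0.5% DMSO.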
# Sequence of Nuclear factor NF-kappa-B p105 subunit (Homo sapiens) (P19838 whole entry, looked up): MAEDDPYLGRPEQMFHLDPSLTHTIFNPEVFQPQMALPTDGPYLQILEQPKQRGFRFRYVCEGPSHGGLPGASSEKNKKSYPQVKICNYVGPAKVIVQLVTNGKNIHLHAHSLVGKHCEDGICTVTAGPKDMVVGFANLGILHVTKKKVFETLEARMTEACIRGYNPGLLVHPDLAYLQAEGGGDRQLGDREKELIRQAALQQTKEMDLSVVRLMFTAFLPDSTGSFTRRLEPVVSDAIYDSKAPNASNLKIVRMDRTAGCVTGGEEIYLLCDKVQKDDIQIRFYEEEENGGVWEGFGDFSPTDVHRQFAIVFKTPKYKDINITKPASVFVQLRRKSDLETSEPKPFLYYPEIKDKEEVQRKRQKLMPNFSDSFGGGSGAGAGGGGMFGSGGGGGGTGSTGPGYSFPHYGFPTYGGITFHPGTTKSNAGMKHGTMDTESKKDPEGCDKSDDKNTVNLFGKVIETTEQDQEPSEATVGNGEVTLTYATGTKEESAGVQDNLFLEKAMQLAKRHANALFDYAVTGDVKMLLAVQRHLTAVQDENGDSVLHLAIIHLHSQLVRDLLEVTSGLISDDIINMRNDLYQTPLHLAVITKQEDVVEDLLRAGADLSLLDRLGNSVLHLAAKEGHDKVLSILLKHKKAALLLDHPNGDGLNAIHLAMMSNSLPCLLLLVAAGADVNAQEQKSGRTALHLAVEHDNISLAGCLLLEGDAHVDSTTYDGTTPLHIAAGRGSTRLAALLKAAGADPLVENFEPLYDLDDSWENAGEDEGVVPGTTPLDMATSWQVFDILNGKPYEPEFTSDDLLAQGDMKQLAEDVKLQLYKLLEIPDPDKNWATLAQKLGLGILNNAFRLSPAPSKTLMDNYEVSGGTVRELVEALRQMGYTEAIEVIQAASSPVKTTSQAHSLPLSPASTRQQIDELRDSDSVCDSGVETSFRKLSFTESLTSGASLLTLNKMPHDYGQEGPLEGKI
compound,measurement,setting,value
CC(C)(C)C(O)(CCc1ccc(Cl)cc1)Cn1cncn1 (configuration not stated),outcome,[1],inactive
same,AC50,[2],72.3 µM (active)
same,AC50,HGF (gene 3082),79.1 µM (active)
same,AC50,[3],50 µM (active)
same,AC50,[4],50 µM (active)
same,AC50,[5],50 µM (active)
same,outcome,[6],inactive
same,outcome,[7],inactive
same,outcome,[8],inactive
same,AC50,[9],71.8 µM (active)
same,outcome,[10],inactive
same,AC50,"MYC, MYC (gene 4609)",50 µM (active)
same,outcome,[11],inactive
same,outcome,[12],inactive
same,outcome,[13],inactive
CCNS(=O)(=O)C(F)(F)C(F)(F)C(F)(F)C(F)(F)C(F)(F)C(F)(F)C(F)(F)C(F)(F)F,outcome,[2],inactive
same,outcome,HGF (gene 3082),inactive
same,AC50,[3],48.2 µM (active)
same,outcome,[4],inactive
same,outcome,[5],inactive
same,outcome,[6],inactive
same,AC50,[7],48.2 µM (active)
same,outcome,[8],inactive
same,outcome,[9],inactive
same,outcome,[14],inactive
same,AC50,[15],48.2 µM (active)
same,outcome,[10],inactive
same,outcome,"MYC, MYC (gene 4609)",inactive
same,outcome,[11],inactive
same,AC50,[12],15.5 µM (active)
CC(C)(OOC(C)(C)c1ccccc1)c1ccccc1,outcome,[1],inactive
same,outcome,[2],inactive
same,outcome,HGF (gene 3082),inactive
same,outcome,[3],inactive
same,outcome,[4],inactive
same,outcome,[5],inactive
same,outcome,[6],inactive
same,outcome,[16],inactive
same,outcome,[7],inactive
same,outcome,[8],inactive
same,outcome,[9],inactive
same,outcome,[14],inactive
same,outcome,[10],inactive
same,outcome,"MYC, MYC (gene 4609)",inactive
same,outcome,[11],inactive
same,outcome,[12],inactive
same,outcome,[13],inactive
CCOC(=O)[C@]1(c2ccccc2)Oc2ccccc2[C@@H]1N,outcome,[1],inactive
same,AC50,[2],77.3 µM (active)
same,outcome,HGF (gene 3082),inactive
same,AC50,[3],80.2 µM (active)
same,outcome,[4],inactive
same,AC50,[5],91.6 µM (active)
same,outcome,[6],inactive
same,outcome,[16],inactive
same,outcome,[7],inactive
same,AC50,[8],93.6 µM (active)
same,AC50,[9],77.3 µM (active)
same,AC50,[10],92.9 µM (active)
same,AC50,"MYC, MYC (gene 4609)",89.5 µM (active)
same,AC50,[11],72.8 µM (active)
same,AC50,[12],62.5 µM (active)
same,outcome,[13],inactive
CN(C)[C@@H]1C(=O)C(C(N)=O)=C(O)[C@@]2(O)C(=O)C3=C(O)c4c(O)cccc4[C@@](C)(O)[C@H]3C[C@@H]12,outcome,[1],inactive
same,outcome,[2],inactive
same,outcome,HGF (gene 3082),inactive
same,outcome,[3],inactive
same,outcome,[4],inactive
same,outcome,[5],inactive
same,outcome,[6],inactive
same,outcome,[7],inactive
same,outcome,[9],inactive
same,outcome,[15],inactive
same,outcome,[10],inactive
same,outcome,"MYC, MYC (gene 4609)",inactive
same,outcome,[11],inactive
same,outcome,[12],inactive
same,outcome,[13],inactive
CN(C)c1ccccc1,outcome,[1],inactive
same,outcome,[2],inactive
same,outcome,HGF (gene 3082),inactive
same,outcome,[3],inactive
same,outcome,[4],inactive
same,outcome,[5],inactive
same,outcome,[6],inactive
same,outcome,[7],inactive
same,outcome,[8],inactive
same,outcome,[9],inactive
same,outcome,[10],inactive
same,outcome,"MYC, MYC (gene 4609)",inactive
same,outcome,[11],inactive
same,outcome,[12],inactive
